# Measurements reported in PMC7862700, “An all-to-all approach to the identification of sequence-specific readers for epigenetic DNA modifications on cytosine”.
# Assays:
# Assay in all cases: DAPPL (digital affinity profiling via proximity ligation, sequencing); 10 mM Tris-HCl pH 7.5, 50 mM NaCl, 1 mM DTT, 4% glycerol, room temperature, 30 min; GST-TFs on glutathione beads, 16-mer random dsDNA library, 0.1% formaldehyde crosslink after washing; high values mean tight binding
# [1] = target: T1, FEV (Homo sapiens, UniProt Q99581 1-238); settings: protein: recombinant; tags: N-terminal GST; dsDNA, one strand shown
# T1 sequence: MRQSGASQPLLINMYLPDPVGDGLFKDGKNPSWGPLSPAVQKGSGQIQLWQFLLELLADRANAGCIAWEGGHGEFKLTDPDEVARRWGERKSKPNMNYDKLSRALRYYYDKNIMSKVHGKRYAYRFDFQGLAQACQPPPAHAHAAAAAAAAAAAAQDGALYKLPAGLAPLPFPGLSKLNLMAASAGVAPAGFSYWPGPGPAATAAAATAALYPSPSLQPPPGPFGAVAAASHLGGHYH
# In short: (§1)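 Human transcription factors were made in yeast as GST fusions, captured on glutathione beads and barcoded with DNA. With a tag-only sample included, the pool was incubated with 200 nmole of a random double-stranded 16-mer DNA library in Tris/NaCl/DTT/glycerol buffer at room temperature for 30 min, then crosslinked with 0.1% formaldehyde after washing, ligated by proximity, amplified and sequenced. For binding signal, each hexamer's read frequency for a factor is divided by its frequency for the tag-only sample.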
# [2] = target: ETV5 (Homo sapiens, UniProt P41161 1-510); settings: protein: recombinant; tags: N-terminal GST; dsDNA, one strand shown
# Sequence of ETV5 (P41161 whole entry): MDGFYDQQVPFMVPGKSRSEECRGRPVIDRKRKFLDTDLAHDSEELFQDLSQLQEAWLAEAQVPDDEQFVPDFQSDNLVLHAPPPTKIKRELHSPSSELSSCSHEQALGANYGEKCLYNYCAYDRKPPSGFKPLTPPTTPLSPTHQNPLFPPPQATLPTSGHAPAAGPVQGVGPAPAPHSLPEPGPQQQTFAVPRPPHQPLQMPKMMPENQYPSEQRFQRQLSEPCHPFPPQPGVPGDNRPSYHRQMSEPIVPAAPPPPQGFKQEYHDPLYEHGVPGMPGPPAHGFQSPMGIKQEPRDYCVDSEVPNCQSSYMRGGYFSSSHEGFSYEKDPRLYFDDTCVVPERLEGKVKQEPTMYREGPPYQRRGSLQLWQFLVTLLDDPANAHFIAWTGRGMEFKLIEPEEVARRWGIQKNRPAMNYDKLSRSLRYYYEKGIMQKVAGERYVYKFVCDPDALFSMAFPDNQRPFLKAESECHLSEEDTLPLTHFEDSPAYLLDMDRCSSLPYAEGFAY
# In short: as §1
# [3] = target: HSF1 (Homo sapiens, UniProt Q00613 1-529); settings: protein: recombinant; tags: N-terminal GST; chain copies: 3; dsDNA, one strand shown
# Sequence of HSF1 (Q00613 whole entry): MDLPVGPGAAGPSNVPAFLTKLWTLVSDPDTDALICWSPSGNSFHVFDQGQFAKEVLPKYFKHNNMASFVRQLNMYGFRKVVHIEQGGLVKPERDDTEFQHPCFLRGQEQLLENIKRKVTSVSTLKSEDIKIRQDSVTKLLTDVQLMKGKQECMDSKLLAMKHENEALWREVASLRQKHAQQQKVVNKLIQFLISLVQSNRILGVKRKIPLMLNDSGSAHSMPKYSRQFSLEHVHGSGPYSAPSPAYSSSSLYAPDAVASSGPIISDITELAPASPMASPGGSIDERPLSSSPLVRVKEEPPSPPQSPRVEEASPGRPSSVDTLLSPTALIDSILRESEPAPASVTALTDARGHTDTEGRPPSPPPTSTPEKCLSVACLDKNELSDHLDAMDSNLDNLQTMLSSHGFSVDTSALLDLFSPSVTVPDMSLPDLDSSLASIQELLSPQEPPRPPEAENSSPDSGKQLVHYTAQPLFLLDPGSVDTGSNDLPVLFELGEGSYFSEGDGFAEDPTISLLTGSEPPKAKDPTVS
# In short: as §1
# [4] = target: T2, SPIC (Homo sapiens, UniProt Q8N5J4 1-248); settings: protein: recombinant; tags: N-terminal GST; dsDNA, one strand shown
# T2 sequence: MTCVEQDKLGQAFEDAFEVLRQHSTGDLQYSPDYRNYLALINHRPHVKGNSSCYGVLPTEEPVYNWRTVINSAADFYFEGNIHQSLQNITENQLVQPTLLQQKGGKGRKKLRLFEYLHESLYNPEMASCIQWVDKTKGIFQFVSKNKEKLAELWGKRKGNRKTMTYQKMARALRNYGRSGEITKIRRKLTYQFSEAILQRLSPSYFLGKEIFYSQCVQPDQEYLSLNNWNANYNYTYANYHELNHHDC
# In short: as §1
# [5] = target: ELF4 (Homo sapiens, UniProt Q99607 1-663); settings: protein: recombinant; tags: N-terminal GST; dsDNA, one strand shown
# Sequence of ELF4 (Q99607 whole entry): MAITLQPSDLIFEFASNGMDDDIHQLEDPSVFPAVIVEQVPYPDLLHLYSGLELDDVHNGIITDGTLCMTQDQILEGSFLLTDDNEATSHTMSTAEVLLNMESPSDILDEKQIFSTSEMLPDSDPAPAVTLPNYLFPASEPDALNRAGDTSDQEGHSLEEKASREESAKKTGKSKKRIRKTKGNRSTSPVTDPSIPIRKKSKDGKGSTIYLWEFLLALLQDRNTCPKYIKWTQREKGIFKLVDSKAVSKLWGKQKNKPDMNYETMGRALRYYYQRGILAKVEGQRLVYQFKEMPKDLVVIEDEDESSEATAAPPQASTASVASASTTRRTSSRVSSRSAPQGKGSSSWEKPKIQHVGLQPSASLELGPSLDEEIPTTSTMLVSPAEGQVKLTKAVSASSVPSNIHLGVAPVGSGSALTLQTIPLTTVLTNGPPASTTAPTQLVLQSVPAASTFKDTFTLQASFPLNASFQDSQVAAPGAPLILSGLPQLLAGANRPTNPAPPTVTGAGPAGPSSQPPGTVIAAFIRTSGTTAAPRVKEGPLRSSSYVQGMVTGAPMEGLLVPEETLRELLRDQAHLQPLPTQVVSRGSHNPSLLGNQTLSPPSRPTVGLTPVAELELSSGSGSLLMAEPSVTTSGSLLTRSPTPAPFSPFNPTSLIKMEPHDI
# In short: as §1
# [6] = target: T3, ELK4 (Homo sapiens, UniProt P28324-2 1-405); settings: protein: recombinant; tags: N-terminal GST; dsDNA, one strand shown
# T3 sequence: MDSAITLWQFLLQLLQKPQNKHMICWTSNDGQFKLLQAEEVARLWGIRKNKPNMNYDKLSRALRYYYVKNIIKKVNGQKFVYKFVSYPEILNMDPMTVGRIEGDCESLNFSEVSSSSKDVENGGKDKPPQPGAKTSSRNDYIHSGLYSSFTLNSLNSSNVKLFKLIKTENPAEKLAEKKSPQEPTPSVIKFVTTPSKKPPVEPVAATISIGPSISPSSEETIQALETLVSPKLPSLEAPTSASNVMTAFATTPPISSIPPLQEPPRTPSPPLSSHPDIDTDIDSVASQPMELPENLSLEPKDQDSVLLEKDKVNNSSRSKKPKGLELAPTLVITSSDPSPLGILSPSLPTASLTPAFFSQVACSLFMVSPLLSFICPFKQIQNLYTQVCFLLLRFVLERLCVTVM
# In short: as §1
# [7] = target: T4, ETV2 (Homo sapiens, UniProt O00321 1-342); settings: protein: recombinant; tags: N-terminal GST; dsDNA, one strand shown
# T4 sequence: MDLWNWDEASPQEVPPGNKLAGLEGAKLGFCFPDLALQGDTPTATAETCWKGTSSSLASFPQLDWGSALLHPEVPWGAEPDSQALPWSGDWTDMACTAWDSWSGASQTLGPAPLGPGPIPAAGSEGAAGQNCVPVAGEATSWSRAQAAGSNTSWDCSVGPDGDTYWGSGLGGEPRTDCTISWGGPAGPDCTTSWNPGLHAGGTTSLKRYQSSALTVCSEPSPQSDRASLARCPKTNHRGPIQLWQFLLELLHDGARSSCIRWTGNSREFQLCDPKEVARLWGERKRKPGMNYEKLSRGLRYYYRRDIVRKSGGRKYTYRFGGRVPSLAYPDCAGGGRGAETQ
# In short: as §1
# [8] = target: T5, ELF3 (Homo sapiens, UniProt P78545 1-371); settings: protein: recombinant; tags: N-terminal GST; dsDNA, one strand shown
# T5 sequence: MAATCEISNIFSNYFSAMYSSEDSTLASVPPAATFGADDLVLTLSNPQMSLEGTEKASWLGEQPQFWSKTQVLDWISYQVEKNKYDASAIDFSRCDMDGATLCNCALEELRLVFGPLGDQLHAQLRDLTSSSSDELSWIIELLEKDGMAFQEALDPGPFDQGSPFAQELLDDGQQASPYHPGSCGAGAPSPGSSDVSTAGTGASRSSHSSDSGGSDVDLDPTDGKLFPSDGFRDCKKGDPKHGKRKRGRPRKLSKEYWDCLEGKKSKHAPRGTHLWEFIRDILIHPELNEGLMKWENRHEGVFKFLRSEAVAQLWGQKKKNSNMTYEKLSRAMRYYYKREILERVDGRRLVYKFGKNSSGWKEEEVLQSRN
# In short: as §1
# [9] = target: CRX (Homo sapiens, UniProt O43186 1-299); settings: protein: recombinant; tags: N-terminal GST; dsDNA, one strand shown
# Sequence of CRX (O43186 whole entry): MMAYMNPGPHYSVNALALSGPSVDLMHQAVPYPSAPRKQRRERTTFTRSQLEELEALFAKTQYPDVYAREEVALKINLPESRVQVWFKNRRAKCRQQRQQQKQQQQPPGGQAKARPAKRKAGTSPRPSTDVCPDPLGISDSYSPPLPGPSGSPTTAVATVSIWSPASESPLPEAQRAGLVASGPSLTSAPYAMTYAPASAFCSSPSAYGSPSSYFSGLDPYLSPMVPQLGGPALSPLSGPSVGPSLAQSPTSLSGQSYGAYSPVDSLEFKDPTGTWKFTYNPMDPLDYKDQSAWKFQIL
# In short: as §1
# [10] = target: ETV1 (Homo sapiens, UniProt P50549 1-477); settings: protein: recombinant; tags: N-terminal GST; dsDNA, one strand shown
# Sequence of ETV1 (P50549 whole entry): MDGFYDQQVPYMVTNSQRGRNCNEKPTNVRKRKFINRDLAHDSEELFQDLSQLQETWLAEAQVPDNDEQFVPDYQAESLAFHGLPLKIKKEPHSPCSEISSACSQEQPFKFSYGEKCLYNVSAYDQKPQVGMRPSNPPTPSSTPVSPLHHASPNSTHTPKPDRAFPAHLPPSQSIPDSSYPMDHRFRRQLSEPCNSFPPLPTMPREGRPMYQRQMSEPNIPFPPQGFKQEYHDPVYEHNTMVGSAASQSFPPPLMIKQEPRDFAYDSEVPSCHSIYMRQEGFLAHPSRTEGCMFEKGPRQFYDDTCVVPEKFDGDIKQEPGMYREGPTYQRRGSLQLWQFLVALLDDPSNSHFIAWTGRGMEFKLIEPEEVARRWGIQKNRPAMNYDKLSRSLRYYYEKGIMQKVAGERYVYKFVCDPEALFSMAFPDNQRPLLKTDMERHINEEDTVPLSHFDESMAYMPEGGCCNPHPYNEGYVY
# In short: as §1
sequence,measurement,setting,value
TAATTC,binding signal,[1],"1.36 fold enrichment (6-mer frequency, TF over GST control)"
same,binding signal,[2],"1.44 fold enrichment (6-mer frequency, TF over GST control)"
same,binding signal,[3],"2.33 fold enrichment (6-mer frequency, TF over GST control)"
same,binding signal,[4],"1.44 fold enrichment (6-mer frequency, TF over GST control)"
same,binding signal,[5],"1.48 fold enrichment (6-mer frequency, TF over GST control)"
same,binding signal,[6],"1.3 fold enrichment (6-mer frequency, TF over GST control)"
same,binding signal,[7],"1.51 fold enrichment (6-mer frequency, TF over GST control)"
same,binding signal,[8],"1.29 fold enrichment (6-mer frequency, TF over GST control)"
same,binding signal,[9],"3.05 fold enrichment (6-mer frequency, TF over GST control)"
same,binding signal,[10],"1.4 fold enrichment (6-mer frequency, TF over GST control)"
